Compounds with a hit are over-represented: about 12% of the library has one in this group of screens.
Sm TGR block: S. mansoni TGR enzyme inhibition; actives 3% (n = 360,000); AID 485364; Potency, µM (top dose mostly 114 µM), inactives show top-dose activity change, negative = inhibition, hits mostly inhibitors; purified TGR, DTNB reduction, TNB absorbance 405 nm; active means well fitted inhibition curve with a large enough effect; inconclusive means small, poorly fitted or top-dose-only effect; inactive means no such curve, though single readings can be large or run the other way; further: potency means the concentration at half of the fitted maximal effect; on the % scale 0 is the no-effect control and ±100 the full control effect; nearly all actives have a fitted effect of over 60% in size
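TGR 20 nM + NADPH 100 uM (dispensed conc.), cpd preinc 15 min RT; start with NADPH (500 uM addition) then DTNB (15 mM addition). Kinetic TNB absorbance, 405 nm filter. Four-parameter Hill fit across titration.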
Shiga toxin inh: blocks Shiga toxin action in Vero cells; Vero cells, Shiga toxin protein synthesis inhibition reporter; inhibition, % at 38.7 µM; actives 9.2% (n = 290,000); in the data active means inhibition mostly above about 28%, no sharp cut-off; inactive means mostly below about 43%; further: 0% is about no effect
FMDV inh: blocks foot and mouth disease virus | Potency, µM (titrated, usually from 57.9 µM), for the others: at the highest dose activity change, negative = inhibition, hits mostly inhibitors | actives 1.2% (n = 410,000) | FMDV antiviral cell-based qHTS; calls by dose curve; tested in HEK293T cells; further: read-out not given here; potency means the concentration at half of the fitted maximal effect; on the % scale 0 is the no-effect control and ±100 the full control effect; nearly all actives have a fitted effect of over 45% in size
CHX counter: counter-screen for Shiga toxin inhibitors: cycloheximide protein synthesis inhibition; cell reporter, cycloheximide protein synthesis inhibition counterscreen; max response, %; actives 12% (n = 300,000); AID 2314; in the data active means max response mostly above about 13%, no sharp cut-off; inactive means mostly below about 14%; further: read at 38.3 µM for the half of the compounds with a filed dose; 0% is about no effect
* hit, by the source's call.

What do the screens show for `COc1ccc(C(=O)Nc2cccnc2Sc2ccc(Cl)cc2)cc1`?
Sm TGR block: 6%; Shiga toxin inh: 47*; FMDV inh: 22%; CHX counter: 27*

What do the screens show for `CCN(CC)c1ccc(-c2nc(-c3ccccc3C)no2)cc1[N+](=O)[O-]`?
Sm TGR block: -1%; FMDV inh: 15%

How did COc1ccc(CNc2nc3c(-c4ccccc4)nnn3c3ccccc23)cc1 do in these assays?
Sm TGR block: 1%; FMDV inh: 5%

What do the screens show for `CCc1ccc(CNC(=O)CCN2C(=O)COc3ccccc32)cc1`?
Sm TGR block: 7%; FMDV inh: -5%

How did O=C(c1ccco1)N1CCn2c1nc1ccccc12 do in these assays?
Sm TGR block: -17%; Shiga toxin inh: 53*; FMDV inh: 30%; CHX counter: 29*

What do the screens show for `CCC(=O)Nc1ccc(C(=O)c2ccccc2)cc1`?
Sm TGR block: inconclusive; Shiga toxin inh: 35; FMDV inh: 32%; CHX counter: 20*

How did COc1cccc(CNC(=O)C2CCN(c3nc4ccc(Cl)cc4[nH]3)CC2)c1 do in these assays?
Sm TGR block: 6%; FMDV inh: -27%

What do the screens show for `CN(C)S(=O)(=O)c1ccc(NC(=O)C2COc3ccccc3O2)cc1` (stereo not drawn)?
Sm TGR block: 6%; Shiga toxin inh: 28; FMDV inh: 21%; CHX counter: 11*

What do the screens show for `CCN(CC)S(=O)(=O)c1ccc(N=Nc2c(C)[nH]n(C(N)=S)c2=O)cc1`?
Sm TGR block: -25%; Shiga toxin inh: 73*; FMDV inh: 29%; CHX counter: 40*

What do the screens show for `CN(C)CCCOc1ccc2c(c1)Sc1ccccc1CC2=O`?
Sm TGR block: -17%; Shiga toxin inh: 23; FMDV inh: -18%; CHX counter: 21*

Results for COc1ccc(Nc2cc(C)nc(NCc3ccccc3)n2)cc1 ?
Sm TGR block: 19%; Shiga toxin inh: 22; FMDV inh: inconclusive; CHX counter: 1

Results for COc1ccc(-n2nc([N+](=O)[O-])c(=NCCc3ccccc3)n2O)cc1 ?
Sm TGR block: -25%; Shiga toxin inh: -8; FMDV inh: 8%; CHX counter: 15*

Results for COc1ccc(CNC(=O)CCc2c(C)nc3c(c2C)c(=O)n(C)c(=O)n3C)cc1 ?
Sm TGR block: -8%; FMDV inh: 10%

Results for CC(=O)NC(=O)c1ccc(-c2ccc(Cl)cc2)o1 ?
Sm TGR block: -5%; Shiga toxin inh: 17*; FMDV inh: 19%; CHX counter: 25*

How did COc1cccc(CNC(=O)c2cc(C)nc3c2c(C)nn3-c2cccc(F)c2)c1 do in these assays?
Sm TGR block: 5%; FMDV inh: -10%

Results for C/C(=N\NC(=O)Cc1cccn1C)c1cccs1 ?
Sm TGR block: -5%; Shiga toxin inh: 10; FMDV inh: -13%; CHX counter: -1

Results for O=[N+]([O-])c1ccc(Cl)c(C2Nc3cccc4cccc(c34)N2)c1 ?
Sm TGR block: -26%; Shiga toxin inh: -4; FMDV inh: -23%; CHX counter: -3

How did Cc1cc(-c2ccc(Cl)cc2)c2cnn(C(C)C)c2n1 do in these assays?
Sm TGR block: 1%; Shiga toxin inh: 19; FMDV inh: 7%; CHX counter: 30*

What do the screens show for `Cc1cc(CNC(=O)CCN2Cc3cc(Cl)ccc3OC(C)C2)nn1C` (stereo not drawn)?
FMDV inh: 19%

How did CCc1cccc(NC(=S)Nc2cccc3ccccc23)c1 do in these assays?
Sm TGR block: -1%; Shiga toxin inh: 73; FMDV inh: 46%; CHX counter: 46*

What do the screens show for `C/C(=N\OC(=O)c1ccc(F)cc1)c1sc(-c2ccccc2)nc1C`?
Sm TGR block: 12%; Shiga toxin inh: 54; FMDV inh: 35%; CHX counter: 19*

Results for Cc1ccc(SCCN2CCN(CCc3ccccc3)CCC2=O)cc1 ?
Sm TGR block: -2%; Shiga toxin inh: 7; FMDV inh: -5%; CHX counter: 13

What do the screens show for `Cc1ccc2c(c1)COc1c3ccc(C(=O)NC(C)C)cc3nn1-2`?
Sm TGR block: -2%; Shiga toxin inh: 76*; FMDV inh: -16%; CHX counter: 35*

How did Cc1cc(NCc2ccccn2)ccc1Br do in these assays?
Sm TGR block: 9%; Shiga toxin inh: 74*; FMDV inh: 66%; CHX counter: 34*

What do the screens show for `CCc1ccc(CNC(=O)CN2C(=O)c3cccnc3Oc3ccc(C)cc32)cc1`?
Sm TGR block: 2%; FMDV inh: -9%

What do the screens show for `COc1cc2c(cc1OC)CN(C(=O)[C@@H]1C[C@H](NCc3cn(C)c4ccccc34)CN1C1Cc3ccccc3C1)CC2`?
FMDV inh: -5%

How did Nc1ccccc1-c1ccn[nH]1 do in these assays?
FMDV inh: 16%

What do the screens show for `CC(=O)Oc1ccc(-c2csc(Nc3ccc(Cl)cn3)n2)cc1`?
Sm TGR block: 2%; Shiga toxin inh: 39*; FMDV inh: 23%; CHX counter: 42*

What do the screens show for `O=[N+]([O-])c1ccccc1S(=O)(=O)NCCSCc1ccco1`?
Sm TGR block: 25µM*; FMDV inh: 17%

How did C=CCc1ccc(OCCCN2CCCC(C)C2)c(OC)c1 (stereo not drawn) do in these assays?
Sm TGR block: -26%; Shiga toxin inh: 20; FMDV inh: -4%; CHX counter: 22*

What do the screens show for `COC(=O)C(C)Sc1ncnc2c1c(-c1ccccc1)cn2-c1ccc(F)cc1` (stereo not drawn)?
Sm TGR block: 3%; FMDV inh: 0%

What do the screens show for `CCN1CCN(c2c(S(=O)(=O)c3ccc(Cl)cc3)cnc3ccccc23)CC1`?
Sm TGR block: 0%; FMDV inh: -10%

Results for O=C(Cc1ccc(F)cc1)NCc1ccc2c(c1)CCN2C(=O)c1ccc(F)cc1 ?
Sm TGR block: 4%; FMDV inh: -21%

What do the screens show for `Cc1ccc2c(c1)COc1c3ccc(C(=O)N4CCOCC4)cc3nn1-2`?
Sm TGR block: -1%; Shiga toxin inh: 96*; FMDV inh: 81%; CHX counter: 55*

What do the screens show for `N#Cc1ccccc1NC(=O)CSc1nccn1CCc1ccccc1`?
Sm TGR block: -7%; Shiga toxin inh: 78*; FMDV inh: 40%; CHX counter: 37*

Results for CC(C)C(=O)Nc1nc(-c2ccc3c(c2)CCN3C(=O)C2CC2)cs1 ?
Sm TGR block: 8%; Shiga toxin inh: 59*; FMDV inh: -38%; CHX counter: 24

How did Cc1cc(C(=O)N/N=C/c2cccc3ccccc23)c(C)o1 do in these assays?
Sm TGR block: -25%; Shiga toxin inh: 41; FMDV inh: 39%; CHX counter: 29*

Results for COC(=O)c1cccc(S(=O)(=O)N(Cc2ccco2)Cc2cc3cc(OC)ccc3[nH]c2=O)c1 ?
Sm TGR block: 28µM*; Shiga toxin inh: 8; FMDV inh: 22µM*; CHX counter: 3

How did CN(c1ccccc1)S(=O)(=O)c1cccc(C(=O)OCC(=O)NCc2ccccc2)c1 do in these assays?
FMDV inh: -6%

Screening results: PubChem BioAssay, National Center for Advancing Translational Sciences (NCATS)
